Assay results as given in PMC7819943, “Rice protein-binding microarrays: a tool to detect cis-acting elements near promoter regions in rice”.
Over roughly 39,000 sequences, “fluorescence intensity (a.u.)” has its median near 4,300; the highest 2% begin near 39,000. What follows is part of a selection rich in the highest values, with near analogues and random picks from the rest.

Target: T1, OsSMF1 (Oryza sativa, UniProt Q6ZLB0 1-436)
T1 sequence: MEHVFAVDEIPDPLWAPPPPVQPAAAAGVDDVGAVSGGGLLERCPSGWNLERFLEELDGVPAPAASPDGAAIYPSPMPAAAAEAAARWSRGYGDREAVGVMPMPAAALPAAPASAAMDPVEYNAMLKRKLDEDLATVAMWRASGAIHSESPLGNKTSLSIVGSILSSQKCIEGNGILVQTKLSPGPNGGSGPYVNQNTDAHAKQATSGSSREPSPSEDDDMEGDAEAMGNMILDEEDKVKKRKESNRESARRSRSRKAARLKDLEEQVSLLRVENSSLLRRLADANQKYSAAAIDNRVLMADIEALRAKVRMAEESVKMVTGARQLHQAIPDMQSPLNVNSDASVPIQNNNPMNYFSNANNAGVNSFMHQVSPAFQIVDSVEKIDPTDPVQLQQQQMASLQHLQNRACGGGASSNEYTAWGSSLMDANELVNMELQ
Experiment: protein-binding microarray (RPBM); PBS, 2% BSA, 51.3 ng/ul salmon testes DNA, 50 uM zinc acetate, 200 nM TF, 25 C, 1 h; high values mean tight binding
Conditions: protein: recombinant; tags: N-terminal polyhistidine and DsRed monomer fusion (pET32a); chain copies: 2; label: CyDye5-dUTP incorporated in the synthesized complementary strand; 3' TTTTT single-stranded linker to array surface; dsDNA, one strand shown
How it was run: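 Transcription factors were each fused at the N-terminus to a polyhistidine tag plus DsRed and expressed in E. coli BL21-CodonPlus before Ni–NTA purification. Binding to a double-stranded custom Agilent array was carried out with 200 nM protein at 25 °C for 1 h in PBS, 2% BSA, salmon testes DNA and 50 µM zinc acetate. The binding signal is per-feature fluorescence intensity, in arbitrary units, on an Axon 4000B scanner.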

Going from “GACATGTAGGACCCACGTGAGTCAATGACACGTGGGTCAGCGGAGTCACCTAGTGCAG” to “ACACGTGGGTCCACGTAGGCGACACGTCAATGCCACGTCACGGAGTCACCTAGTGCAG”, the binding signal rises from 23800 fluorescence intensity (a.u.) to 55900 fluorescence intensity (a.u.).

Compared with “AAGTTCACAGTGCTGACCACGGTCAAGGTGCCACGTCATCCGGAGTCACCTAGTGCAG”, “GCGTCATCATGACATGCCACGTCAGCACATGGAGCGGGTTCGGAGTCACCTAGTGCAG” is lower in binding signal: 35200 fluorescence intensity (a.u.) for the first, 26100 fluorescence intensity (a.u.) for the second.

Going from “GAGTTAGCAGTGTTGACCACGGTCAAGGTGCCACGTCATCCGGAGTCACCTAGTGCAG” to “GTGCCTCCGTAGCAATGCCACGTCAGCATATGGAGCGGGTCGGAGTCACCTAGTGCAG”, the binding signal rises from 43000 fluorescence intensity (a.u.) to 44600 fluorescence intensity (a.u.).

Compared with “TATTACCACGTAGGCGCCACGTGGCGCCACGTCAGCAAAACGGAGTCACCTAGTGCAG”, “TGTGGGGTCCACGTAATGCCACGTCAGCGCAACCTAGGAACGGAGTCACCTAGTGCAG” is lower in binding signal: 42100 fluorescence intensity (a.u.) for the first, 37100 fluorescence intensity (a.u.) for the second.

First: CGCTACCGTGGCATGCCACGTCACCGGATGGAGCGGGTCGCGGAGTCACCTAGTGCAG
Second: CAGTGACTCCTCTCCTACGTAGGCGCCACGTCAGCAAAACCGGAGTCACCTAGTGCAG
The binding signal of the first is lower: 20100 fluorescence intensity (a.u.) for the first, 20900 fluorescence intensity (a.u.) for the second.

First: TTGAGTCAGTAGTGTTGACAACGGTCAAGGTGCCACGTCACGGAGTCACCTAGTGCAG
Second: ATTTTATTGGGATCAAATTACCACGTAGGCGCCACGTCAACGGAGTCACCTAGTGCAG
The binding signal of the first is higher: 26100 fluorescence intensity (a.u.) for the first, 20900 fluorescence intensity (a.u.) for the second.

Compared with “AGAGAGAGGGGAGAGGGGTGGAAGGGGAATATGGTAGCTGCGGAGTCACCTAGTGCAG”, “CCTCGTCGCCGCGTCACGGCGTCAGCTCGCCGCTCTAGGGCGGAGTCACCTAGTGCAG” is higher in binding signal: 3330 fluorescence intensity (a.u.) for the first, 4820 fluorescence intensity (a.u.) for the second.

Going from “GCCTCACAACCCGCATGGACACTGACATCGGCATCATCATCGGAGTCACCTAGTGCAG” to “GACAAAGTCACACTGTCACACGTATTACCGGTTACAAACTCGGAGTCACCTAGTGCAG”, the binding signal falls from 4260 fluorescence intensity (a.u.) to 3940 fluorescence intensity (a.u.).

Compared with “GGCAACCGCCCTTAAGGTGTGAGACAGCACGACAACGCCCCGGAGTCACCTAGTGCAG”, “GTATTGGAGCTCTACAGTTCGGTCTACTCCTCTCTGTTGCCGGAGTCACCTAGTGCAG” is higher in binding signal: 3690 fluorescence intensity (a.u.) for the first, 27500 fluorescence intensity (a.u.) for the second.

Compared with “AACCACGTATGCGCCACGTCATCCAAAACCGCCTTCAAAACGGAGTCACCTAGTGCAG”, “ATTGCCACGTAGGCGCCACGTGGCGCCACATCAGCAAAACCGGAGTCACCTAGTGCAG” is higher in binding signal: 14400 fluorescence intensity (a.u.) for the first, 40700 fluorescence intensity (a.u.) for the second.

Going from “AGCACCACGGTCAATGCCACGTATGTGCCACGTCATCCAACGGAGTCACCTAGTGCAG” to “GTAGGCGCCACGTGGCGCCACGTCAGCAAAACCGCCTCCTCGGAGTCACCTAGTGCAG”, the binding signal falls from 46600 fluorescence intensity (a.u.) to 24000 fluorescence intensity (a.u.).

Going from “ACGTCTCCTCCTCCTCCACGTCAAACCACAATCCAACCAACGGAGTCACCTAGTGCAG” to “CAACACCGCCACGTAGGCGCCACATCAGCAAAACCATCCTCGGAGTCACCTAGTGCAG”, the binding signal rises from 5400 fluorescence intensity (a.u.) to 23200 fluorescence intensity (a.u.).

Going from “GTCGTGCTAGCTCGATCCATTTCCTACGTGTGCACCAAACCGGAGTCACCTAGTGCAG” to “GAAAGGGATGGCTCACTTGAAACGTACTGCTCCCTGCCCCCGGAGTCACCTAGTGCAG”, the binding signal falls from 5810 fluorescence intensity (a.u.) to 3160 fluorescence intensity (a.u.).

First: GATTAAAACCAAAACTCATGATGGAAGTGGATGCATTTGCCGGAGTCACCTAGTGCAG
Second: AGCCAAAGCATTTGCCATCCGATGAGGGCGTACTATTAAACGGAGTCACCTAGTGCAG
The binding signal of the first is lower: 25500 fluorescence intensity (a.u.) for the first, 28000 fluorescence intensity (a.u.) for the second.

First: CCAAGGTAAGATGAAGCAGCAGCATTTGCATTAAACTATCCGGAGTCACCTAGTGCAG
Second: TTGATAATTACTCTTACGTCCCTCACCCTATGCTCCTGTGCGGAGTCACCTAGTGCAG
The binding signal of the first is higher: 60100 fluorescence intensity (a.u.) for the first, 3440 fluorescence intensity (a.u.) for the second.

Compared with “TATTTTATATTAGTGTTCAAACGTTCGATGTGACATGTGTCGGAGTCACCTAGTGCAG”, “AATACTTTATGCAGGTGTTCAAATGTTCGATGTGACAGGGCGGAGTCACCTAGTGCAG” is lower in binding signal: 3930 fluorescence intensity (a.u.) for the first, 3150 fluorescence intensity (a.u.) for the second.

Going from “TACTTTATATAGATGTTCAAACATTCGATATGACATGCTGCGGAGTCACCTAGTGCAG” to “ATTGCAACCGGAGAGCCTGACCAAAGAAATTCAGATCCTTCGGAGTCACCTAGTGCAG”, the binding signal falls from 45300 fluorescence intensity (a.u.) to 3200 fluorescence intensity (a.u.).

First: TCAAATTGTCACATAAGCGTCATGTCAATGCCACGTCAGACGGAGTCACCTAGTGCAG
Second: CGGATCGAATTGCCACGTAAGCGGCACGTCAGTGCCATGTCGGAGTCACCTAGTGCAG
The binding signal of the first is higher: 27200 fluorescence intensity (a.u.) for the first, 20000 fluorescence intensity (a.u.) for the second.

Compared with “ATGCATCTAAGCATATTAGCTATATACCACATCATTTTCACGGAGTCACCTAGTGCAG”, “GTTAAATTGCCACGTAAGCACCACGTCATACCACGTCAGACGGAGTCACCTAGTGCAG” is higher in binding signal: 4780 fluorescence intensity (a.u.) for the first, 51500 fluorescence intensity (a.u.) for the second.

Going from “TTATTTTAGTGCCACGTAAGCGACACGTCGATGCCACATGCGGAGTCACCTAGTGCAG” to “GAAGTGCCACGTAAGCACCACATCAATGCCACGTCAGATGCGGAGTCACCTAGTGCAG”, the binding signal rises from 23000 fluorescence intensity (a.u.) to 38800 fluorescence intensity (a.u.).

Compared with “GAATTGCCACGTAAGCACCACGTCAGTGCCATGTCAGATGCGGAGTCACCTAGTGCAG”, “TTAATTGAAATGCCACCTAAGCACCACGTCAGCACACAGACGGAGTCACCTAGTGCAG” is lower in binding signal: 52400 fluorescence intensity (a.u.) for the first, 18700 fluorescence intensity (a.u.) for the second.

For “TTTTCATTTTAGTGCCACGTAAGCACCACATCGATGCCACCGGAGTCACCTAGTGCAG”, the binding signal was 41200 fluorescence intensity (a.u.).
